Results filed as inconclusive are left out. A number with no mark means an inactive call. Active and inactive are the calls of the source. Calls come from the whole dose curve; as a rule, active = well fitted curve in the direction sought with a large enough effect; inconclusive = small, poorly fitted or top-dose-only effect, or another doubt; inactive = no such curve, though single readings can be large; an effect the other way counts as inactive or inconclusive.

The nature of experiment [1]: Quantitative High-Throughput drug screen in 47 multiple myeloma cell lines against the NCATS MIPE library collection: KMS12BM_JCRB cell viability assay (AID 1918971). Note: nearly all actives have a fitted effect of over 35% in size. The method in brief:
(§1)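 Luminescent ATP measurement with CellTiter-Glo gives viability, scaled between DMSO-only wells (100%) and media-only wells (0%). Cells, 500 per well, faced library compounds for 48 hours at 37C.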

Experiment [2] can be described thus: Quantitative High-Throughput drug screen in 47 multiple myeloma cell lines against the NCATS MIPE library collection: KMS12PE_JCRB cell viability assay (AID 1918972). Note: nearly all actives have a fitted effect of over 30% in size. The procedure, abridged: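 qHTS of the MIPE 4.0 collection: 500 myeloma cells/well, 48 h drug exposure at 37C in 5% CO2, then CellTiter-Glo for 5 min at room temperature before luminescence reading.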

The nature of experiment [3]: Quantitative High-Throughput drug screen in 47 multiple myeloma cell lines against the NCATS MIPE library collection: KMS20_JCRB cell viability assay (AID 1918973). Note: nearly all actives have a fitted effect of over 45% in size. The procedure, abridged:
(§2)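 Viability readout: CellTiter-Glo luminescence following 5 min room-temperature incubation with reagent. Prior exposure: 48 h, 37C, humidified 5% CO2, 500 cells per well.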

Experiment [4] can be described thus: Quantitative High-Throughput drug screen in 47 multiple myeloma cell lines against the NCATS MIPE library collection: NCIH929_DSMZ cell viability assay (AID 1918978). Note: nearly all actives have a fitted effect of over 35% in size. The procedure, abridged: (§3)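 Viability after 48 h drug exposure was measured as ATP-dependent luminescence. Cells, 500 per well, sat at 37 °C under 5% CO2; DMSO wells set 100%, media-only wells 0%.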

Experiment [5] is described as follows: Quantitative High-Throughput drug screen in 47 multiple myeloma cell lines against the NCATS MIPE library collection: OCIMY1_PLB cell viability assay (AID 1918979). Note: nearly all actives have a fitted effect of over 35% in size. The method in brief: as §3
Experiment [6] can be described thus: Quantitative High-Throughput drug screen in 47 multiple myeloma cell lines against the NCATS MIPE library collection: LP1_DSMZ cell viability assay (AID 1918982). Note: nearly all actives have a fitted effect of over 35% in size. The method in brief:
as §3

The nature of experiment [7]: Quantitative High-Throughput drug screen in 47 multiple myeloma cell lines against the NCATS MIPE library collection: KMS28PE_JCRB cell viability assay (AID 1918983). Note: nearly all actives have a fitted effect of over 35% in size. The method in brief:
as §3

A short description of experiment [8]: Quantitative High-Throughput drug screen in 47 multiple myeloma cell lines against the NCATS MIPE library collection: OPM1_PLB cell viability assay (AID 1918989). Note: nearly all actives have a fitted effect of over 40% in size. The method in brief:
as §3

The nature of experiment [9]: Quantitative High-Throughput drug screen in 47 multiple myeloma cell lines against the NCATS MIPE library collection: SKMM1_PLB cell viability assay (AID 1919863). Note: nearly all actives have a fitted effect of over 35% in size. As to conditions: SKMM1 myeloma viability, CellTiter-Glo ATP, 48 h; viability: stronger effect = lower value. The method in brief:
as §3
On the technique in general: Cellular ATP, detected with luciferase, serves as a proxy for viable cell number.

A short description of experiment [10]: Quantitative High-Throughput drug screen in 47 multiple myeloma cell lines against the NCATS MIPE library collection: MMM1_PLB cell viability assay (AID 1918976). Note: nearly all actives have a fitted effect of over 35% in size. The procedure, abridged:
as §3

A short description of experiment [11]: Quantitative High-Throughput drug screen in 47 multiple myeloma cell lines against the NCATS MIPE library collection: MM1S_ATCC cell viability assay (AID 1918980). Note: nearly all actives have a fitted effect of over 45% in size. The method in brief: as §3
Experiment [12] in a line: Quantitative High-Throughput drug screen in 47 multiple myeloma cell lines against the NCATS MIPE library collection: MM1R_ATCC cell viability assay (AID 1918981). Note: nearly all actives have a fitted effect of over 35% in size. The procedure, abridged: as §3
Experiment [13] is described as follows: Quantitative High-Throughput drug screen in 47 multiple myeloma cell lines against the NCATS MIPE library collection: L363_DSMZ cell viability assay (AID 1918984). Note: nearly all actives have a fitted effect of over 40% in size. The procedure, abridged:
as §3

Experiment [14] is described as follows: Quantitative High-Throughput drug screen in 47 multiple myeloma cell lines against the NCATS MIPE library collection: KMS34_JCRB cell viability assay (AID 1918985). Note: nearly all actives have a fitted effect of over 40% in size. The method in brief: as §3
A short description of experiment [15]: Quantitative High-Throughput drug screen in 47 multiple myeloma cell lines against the NCATS MIPE library collection: OCIMY5_PLB cell viability assay (AID 1918988). Note: nearly all actives have a fitted effect of over 65% in size. The procedure, abridged: as §3
Experiment [16] can be described thus: Quantitative High-Throughput drug screen in 47 multiple myeloma cell lines against the NCATS MIPE library collection: U266_ATCC cell viability assay (AID 1919864). Note: nearly all actives have a fitted effect of over 35% in size. The procedure, abridged: as §3
The nature of experiment [17]: Quantitative High-Throughput drug screen in 47 multiple myeloma cell lines against the NCATS MIPE library collection: KMS26_JCRB cell viability assay (AID 1918975). Note: nearly all actives have a fitted effect of over 45% in size. The method in brief:
as §1

A short description of experiment [18]: Quantitative High-Throughput drug screen in 47 multiple myeloma cell lines against the NCATS MIPE library collection: OCIMY7_PLB cell viability assay (AID 1918987). Note: nearly all actives have a fitted effect of over 65% in size. Conditions: OCI-MY7 myeloma viability, CellTiter-Glo ATP, 48 h; viability (% of DMSO): at 45.8 µM (top of the series). The method in brief:
as §3

Experiment [19] can be described thus: Quantitative High-Throughput drug screen in 47 multiple myeloma cell lines against the NCATS MIPE library collection: MOLP8_DSMZ cell viability assay (AID 1918977). Note: nearly all actives have a fitted effect of over 45% in size. The method in brief: as §3
A short description of experiment [20]: Quantitative High-Throughput drug screen in 47 multiple myeloma cell lines against the NCATS MIPE library collection: KMS21BM_JCRB cell viability assay (AID 1918974). Conditions: ATP luminescence, 48 h; viability: at 45.8 µM (top of the series) unless noted. The method in brief:
as §2
Potency is the fitted concentration of half-maximal effect.

For orientation: viability means a read-out of living cells in per cent, often relative to untreated cells. For `Cc1ccn(-c2ccc(-c3ncco3)cc2)c(=O)c1-c1ccc2nc(N)ncc2c1`, the Potency in [1] is 13.2 µM (active); in [2] it was 5.26 µM (active); in experiment [3], 8.33 µM (active); in experiment [8] it was 3.72 µM (active). The Potency entry in [4], in experiment [5], in experiment [6] and in [7] was “inactive” throughout. The viability in [9] is 99.5%.

On to `Cc1nc(N)sc1-c1ccnc(Nc2ccc(N3CCOCC3)cc2)n1`, for which the Potency in experiment [1] is 14.8 µM (active); in experiment [2], 2.64 µM (active); in [3] it was 7.43 µM (active); in experiment [10], 20.9 µM (active); in [4], 7.43 µM (active); in experiment [5], 16.6 µM (active). Further, the Potency in [11] is 18.7 µM (active); in [12], 10.5 µM (active); in [6], 20.9 µM (active); in experiment [7], 16.6 µM (active); in experiment [13], 2.96 µM (active); in [14], 1.05 µM (active). Besides, the Potency was 5.26 µM (active) in experiment [15], 4.18 µM (active) in [8] and 23.5 µM (active) in [16].

On to `Nc1ncnc2c1ncn2[C@@H]1O[C@H](CO)C[C@@H]1O`, for which the Potency in [1] is 20.9 µM (active); in experiment [10], 1.32 µM (active); in experiment [9], 18.7 µM (active); in experiment [16], 26.4 µM (active). The Potency entry in experiment [2], in experiment [3], in experiment [17], in experiment [4], in [5] and in [12] was “inactive” each time. For the same compound, the Potency entry in experiment [13], in experiment [18] and in experiment [8] was “inactive” each time.

As for `CC=CC(=O)N(CC)c1ccccc1C`, the Potency result in experiment [1], in experiment [2], in experiment [3], in [4], in [5] and in [12] was “inactive” each time. Further, the Potency result in experiment [6], in experiment [7], in experiment [13], in [15] and in experiment [8] was “inactive” throughout. Moreover, the figures for the Potency in experiment [10], in experiment [19] and in experiment [11] were 3.72 µM (active), 0.0418 µM (active) and 6.62 µM (active), respectively. Further, the viability in experiment [9] was 126%.

Turning to `C=C1C(=O)[C@@]23C(CC[C@@H]1[C@H]2O)[C@@]12CO[C@]3(O)[C@@H](O)[C@@H]1C(C)(C)CC[C@@H]2O` (some centres undefined), the Potency in [1] is 9.35 µM (active); in experiment [2] it was 2.09 µM (active); in experiment [3], 2.35 µM (active); in experiment [17], 2.64 µM (active); in experiment [10] it was 13.2 µM (active); in experiment [4], 1.32 µM (active). Moreover, the Potency was 7.43 µM (active) in experiment [5]; 1.87 µM (active) in [11]; 1.48 µM (active) in experiment [12]; 3.72 µM (active) in [7]; 1.05 µM (active) in experiment [14]; 1.87 µM (active) in experiment [15]. The results for the Potency in [8] and in experiment [9] were 3.72 µM (active) and 13.2 µM (active), respectively.

Turning to `COc1cc(O)c2c(c1)C(=O)c1cc(C)cc(O)c1C2=O`, the Potency entry in experiment [1], in experiment [2], in [3], in experiment [17], in experiment [5] and in experiment [6] was “inactive” in each case. The Potency result in experiment [13] is “inactive”. The viability in experiment [9] is 131%.

`Clc1ccc(C(c2ccc(Cl)cc2)n2cc[n+](CC(OCc3ccc(Cl)cc3Cl)c3ccc(Cl)cc3Cl)c2)cc1` (centres undefined): the Potency in experiment [1] was 23.5 µM (active); in experiment [2], 7.43 µM (active); in experiment [3], 8.33 µM (active); in experiment [20], 8.33 µM (active); in experiment [17], 16.6 µM (active); in experiment [10] it was 18.7 µM (active). For the same compound, the Potency was 18.7 µM (active) in experiment [5]; 16.6 µM (active) in experiment [11]; 18.7 µM (active) in [12]; 20.9 µM (active) in experiment [7]; 6.62 µM (active) in experiment [13]; 16.6 µM (active) in experiment [14]. Besides, the values for the Potency in [15], in [8] and in experiment [9] were 14.8 µM (active), 11.8 µM (active) and 20.9 µM (active), respectively.

With `Cc1[nH]c(C=C2C(=O)Nc3ccc(S(=O)(=O)Cc4c(Cl)cccc4Cl)cc32)c(C)c1C(=O)N1CCC[C@H]1CN1CCCC1`, the Potency in experiment [1] was 23.5 µM (active); in [2], 2.64 µM (active); in experiment [3] it was 0.743 µM (active); in experiment [20] it was 4.69 µM (active); in experiment [17], 23.5 µM (active); in experiment [10] it was 23.5 µM (active). Also, the Potency was 16.6 µM (active) in experiment [19]; 26.4 µM (active) in experiment [5]; 20.9 µM (active) in experiment [12]; 23.5 µM (active) in [6]; 20.9 µM (active) in experiment [7]; 2.35 µM (active) in experiment [13]. The Potency was 20.9 µM (active) in [14]; 14.8 µM (active) in experiment [15]; 8.33 µM (active) in [8]; 20.9 µM (active) in experiment [9]; 23.5 µM (active) in [16].

Regarding `O=c1cc(N2CCOCC2)oc2c(-c3cccc4c3sc3ccccc34)cccc12`, the Potency was 16.6 µM (active) in [1]; 11.8 µM (active) in experiment [2]; 13.2 µM (active) in [3]; 20.9 µM (active) in experiment [17]; 20.9 µM (active) in [10]; 3.72 µM (active) in [4]. Moreover, the Potency is 16.6 µM (active) in experiment [12]; 14.8 µM (active) in experiment [7]; 8.33 µM (active) in experiment [13]; 20.9 µM (active) in experiment [15]; 4.18 µM (active) in experiment [8]; 11.8 µM (active) in experiment [9].

Turning to `O=C(NCc1ccccc1)c1csc(Nc2ccncn2)n1`, the Potency was 14.8 µM (active) in experiment [1]; 8.33 µM (active) in experiment [2]; 14.8 µM (active) in experiment [3]; 14.8 µM (active) in [10]; 18.7 µM (active) in [19]; 20.9 µM (active) in [5]. Moreover, the Potency in experiment [11] is 16.6 µM (active); in [12], 14.8 µM (active); in experiment [6], 18.7 µM (active); in experiment [7], 16.6 µM (active); in experiment [13], 10.5 µM (active); in [14], 23.5 µM (active). Moreover, the Potency in experiment [18] is 8.33 µM (active); in experiment [8] it was 13.2 µM (active); in experiment [9] it was 18.7 µM (active).

Consider `CCOc1ccc(Nc2nc(-c3c(C)nc4ccccn34)cs2)cc1`, for which the Potency in experiment [1] is 0.0066 µM (active); in experiment [2] it was 0.003 µM (active); in experiment [17], 0.332 µM (active); in experiment [10] it was 20.9 µM (active); in experiment [12], 0.0059 µM (active); in [7], 0.0059 µM (active). The Potency is 0.0033 µM (active) in experiment [14], 0.0026 µM (active) in [15], 0.0066 µM (active) in experiment [8] and 0.264 µM (active) in [9]. In experiment [3], the Potency entry was “inactive”.

(Values after PubChem BioAssay (NCATS).)
